AmpC inh no detg: AmpC beta-lactamase inhibition without detergent; P00811; AmpC nitrocefin hydrolysis, absorbance 480 nm, 0.0001% Triton; Potency, µM (doses to about 57.1 µM), for the others: at the highest dose activity change, negative = inhibition, actives largely listed as inhibitors; 330,000 tested, 0.52% active;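 note: plate controls were no compound for no effect and no enzyme for full effect; nearly all actives have a fitted effect of over 20% in size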
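20 mM phosphate pH 7.0 + 0.01% (detergent screen) or 0.0001% Triton X-100; 5.3 nM AmpC reagent; cpd preinc 15 min RT; nitrocefin (800 uM stock) to start; A480 q20 s × 4 min; Activity was normalised to no-enzyme and no-compound control wells.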
Sm TGR block: S. mansoni TGR enzyme inhibition; purified TGR, DTNB reduction, TNB absorbance 405 nm; Potency, µM (titrated, usually from 114 µM), for the others: top-dose activity change, negative = inhibition, usual class: inhibitors; 360,000 tested, 3% active; AID 485364; note: nearly all actives have a fitted effect of over 60% in size
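Kinetic colorimetric format: TGR-catalysed, NADPH-driven DTNB reduction monitored via TNB absorbance. Enzyme dispensed at 20 nM; compound exposure 15 min at room temperature before reaction start.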
Giardia FBPA inh-1: Giardia lamblia aldolase inhibition | purified Giardia FBPA | Potency, µM (highest dose often 59.6 µM), for inactives: at the highest dose activity, negative = inhibition, usual class: inhibitors | AID 2451 | 290,000 tested, 0.71% active; note: nearly all actives have a fitted effect of over 55% in size
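40 nM FBPA preincubated 10 min at RT with compound (up to 57.5 uM final), then substrate plus GAPDH/TPI/NAD/arsenate coupling and diaphorase/resazurin added. Fluorescence read after 20 min at RT, 525/598 nm.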
AmpC inh detg: inhibitors of E. coli AmpC beta-lactamase with detergent | Potency, µM (top dose mostly 114 µM), for inactives: at the top dose activity change, negative = inhibition, most hits filed as inhibitors | AmpC hydrolysis of nitrocefin, absorbance 480 nm, 0.01% Triton | 370,000 tested, 0.041% active;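 note: 0% = no-compound wells and -100% = no-enzyme wells; nearly all actives have a fitted effect of over 25% in size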
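20 mM phosphate pH 7.0 + 0.01% (detergent screen) or 0.0001% Triton X-100; 5.3 nM AmpC reagent; cpd preinc 15 min RT; nitrocefin (800 uM stock) to start; A480 q20 s × 4 min; Activity was normalised to no-enzyme and no-compound control wells.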
RE007 growth inh: less growth of the S. pombe RE007 Vpr strain; Potency, µM (titrated, usually from 92.2 µM), for inactives: at the top dose activity change, negative = less growth, most hits filed as inhibitors; S. pombe RE007 Vpr strain, BacTiter-Glo ATP luminescence, 24 h; 360,000 tested, 0.21% active; active = well fitted falling curve with a large enough effect; inconclusive = small, poorly fitted or top-dose-only effect; inactive = no such curve, though single readings can be large or run the other way; note: nearly all actives have a fitted effect of over 50% in size
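Fission yeast strain RE007, carrying one chromosomally integrated HIV-1 vpr copy, was seeded at OD 0.01 in PMG+AL medium with 23 nL pinned compound. After 24 h at 30 °C and 99% humidity, viability was read by BacTiter-Glo luminescence.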
Giardia growth: blocks growth of Giardia lamblia trophozoites. Giardia lamblia trophozoite growth inhibition. shares compounds with Giardia FBPA inh-1. 1,500 tested, 5% active. Potency, µM (top dose mostly 57.5 µM), without a hit: at the highest dose activity change, negative = inhibition, most hits filed as inhibitors. AID 2785;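 note: trophozoites exposed to compound for 48 h at 37 °C; nearly all actives have a fitted effect of over 70% in size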
Mammalian tox: counter-screen for Giardia aldolase inhibitors: mammalian cell toxicity; shares compounds with Giardia FBPA inh-1; mammalian cell viability counter-screen, qHTS; Potency, µM (top dose mostly 57.5 µM), for the others: at the highest dose viability change, negative = toxicity, actives largely listed as inhibitors; 1,500 tested, 4% active;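 note: Chinese hamster ovary cells used as mammalian cytotoxicity surrogate; viability measured as cellular ATP by luminescence; compound exposure lasted 48 h before reading; nearly all actives have a fitted effect of over 60% in size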
Giardia FBPA inh-2: confirmation of Giardia fructose-bisphosphate aldolase inhibitors; AID 2787; shares compounds with Giardia FBPA inh-1; Potency, µM (doses to about 57.5 µM), for the others: at the top dose activity change, negative = inhibition, hits mostly inhibitors; 1,500 tested, 5% active; purified Giardia aldolase enzyme activity, qHTS; note: nearly all actives have a fitted effect of over 45% in size
Rabbit FBPA inh: rabbit FBP aldolase inhibition by Giardia aldolase hits. shares compounds with Giardia FBPA inh-1. Rabbit muscle FBPA enzyme inhibition, selectivity counter-screen. Potency, µM (top dose mostly 57.5 µM), inactives show top-dose activity, negative = inhibition, most hits filed as inhibitors. 1,500 tested, 4% active. AID 2794; note: nearly all actives have a fitted effect of over 60% in size
Target sequence (P00883 whole entry, looked up): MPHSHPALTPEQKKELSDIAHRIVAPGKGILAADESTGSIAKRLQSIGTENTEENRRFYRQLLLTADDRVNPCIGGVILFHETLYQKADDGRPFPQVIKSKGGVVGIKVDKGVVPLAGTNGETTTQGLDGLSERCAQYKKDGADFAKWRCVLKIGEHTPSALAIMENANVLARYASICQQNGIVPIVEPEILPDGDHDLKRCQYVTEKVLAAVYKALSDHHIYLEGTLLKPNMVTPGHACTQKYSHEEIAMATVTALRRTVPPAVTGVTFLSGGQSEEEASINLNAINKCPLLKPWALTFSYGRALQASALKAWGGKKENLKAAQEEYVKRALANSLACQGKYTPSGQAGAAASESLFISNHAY
GAPDH coupling: GAPDH inhibition flagged for Giardia aldolase hits; AID 2795; shares compounds with Giardia FBPA inh-1; 1,500 tested, 6% active; Potency, µM (series often up to 57.5 µM), without a hit: at the top dose activity change, negative = inhibition, hits mostly inhibitors; GAPDH coupling enzyme counterscreen, biochemical, qHTS; note: nearly all actives have a fitted effect of over 55% in size
* = called active by the depositor; u = inconclusive; x = no result given; [ ] = dose if it differs, or a comment. Shown are actives, neighbours in structure and some others; about 3.4% of the full set was active somewhere. Unless noted, calls come from the whole dose curve; as a rule, active = well fitted curve in the direction sought with a large enough effect; inconclusive = small, poorly fitted or top-dose-only effect, or another doubt; inactive = no such curve, though single readings can be large; an effect the other way counts as inactive or inconclusive. Unless noted, % is set by controls: 0 for no effect and ±100 for the full control effect; potency is the fitted concentration of half-maximal effect.

SMILES	AmpC inh no detg	Sm TGR block	Giardia FBPA inh-1	AmpC inh detg	RE007 growth inh	Giardia growth	Mammalian tox	Giardia FBPA inh-2	Rabbit FBPA inh	GAPDH coupling
N#Cc1c(-c2ccc(F)cc2)cc(-c2ccccc2)nc1SCC(=O)NCC(=O)O	15.4%	6.4%	7.06µM*	-7.2%	16.9%	21.2%[38.3 µM]	14.6%	-1.9%	5.6%	14.7%
Cc1cc(Cl)ccc1N=c1ssnc1Cl	-31.0%	u	15.8µM*	-6.6%	74.3%	-21.0%	6.8%	-1.0%	-3.2%	21.4%
CCCn1c(SCC(=O)NCc2ccco2)nnc1-c1ccncc1	-22.5%	x	-5.2%	-14.3%	-9.2%	x	x	x	x	x
CCc1nnc(N/N=C\c2ccc(OC(C)=O)c(OC)c2)n1N	-9.8%	2.6%	15.8µM*	1.1%	-13.0%	-3.4%[38.3 µM]	-28.0%	3.66µM*	5.17µM*	5.8µM*
Cn1c(SCC(=O)NC(C)(C)C)nnc1-c1ccc(C(C)(C)C)cc1	18.3%	0.0%	1.1%	-9.4%	-0.9%	x	x	x	x	x
Cc1cccc(C(=O)Nc2nnc(C3=COCCO3)o2)c1	-11.5%	-15.6%	17.7µM*	7.1%	0.6%	u	-0.6%	-4.1%	-5.1%	-0.2%
CCC(C)[C@H](NC(=O)Nc1cccc(OC)c1)C(=O)OC (some centres undefined)	-13.5%	-10.9%	-1.5%	u	-11.1%	x	x	x	x	x
CN(CC(=O)Nc1ccccc1Br)Cc1nc2ccccc2c(=O)[nH]1	-8.7%	1.8%	20µM*	-17.8%	11.9%	-2.1%[10.4 µM]	-15.6%	-0.3%	-6.9%	u
O=c1c2ccccc2ncn1-c1ccc(Cl)cc1Cl	-6.1%	6.5%	0.0%	-0.9%	-14.5%	x	x	x	x	x
CC(=O)NCCCc1nc2ccccc2n1Cc1ccccc1C	31.0%	-25.2%	0.1%	-13.0%	11.4%	x	x	x	x	x
O=C(Cn1c(=O)n(-c2ccccc2)c(=O)c2c3c(sc21)CCCC3)Nc1ccccc1	x	1.7%	x	-0.1%	x	x	x	x	x	x
Cn1c(=O)c2[nH]c(N/N=C(/C#N)C(N)=O)nc2n(C)c1=O	-7.2%	0.7%	19.9µM*	8.2%	-6.4%	33.5%	-5.3%	4.9%	2.1%	-1.5%
CN(C)c1ccc(C(=O)Nc2nnc(C3=COCCO3)o2)cc1	-18.9%	7.3%	17.7µM*	4.0%	-14.5%	u	8.9%	-10.0%	-1.1%	0.3%
Cc1ccc(SCc2c(C(=O)N/N=C/c3cccs3)nnn2-c2nonc2N)cc1	x	x	x	x	2.8%	x	x	x	x	x
CN(C)S(=O)(=O)c1ccc(C(=O)Nc2nnc(-c3cccs3)o2)cc1	-16.5%	-12.7%	17.7µM*	-7.3%	-6.8%	14.1µM*	-15.9%	-5.6%	-6.5%	-11.8%
O=C1CC(NS(=O)(=O)c2cccnc2)CN1c1ccc(F)cc1 (centres undefined)	u	2.3%	x	1.0%	-3.8%	x	x	x	x	x
CCOc1ccc(N2CSC3=C(C#N)C(c4ccco4)CC(=O)N3C2)cc1 (centres undefined)	-29.1%	25.1µM*	7.92µM*	1.8%	-1.5%	43.8%	-2.6%	u	u	u
COc1ccccc1CNc1cc(C)ccc1C	-19.9%	-4.7%	1.1%	-1.9%	-16.1%	x	x	x	x	x

Screening data deposited in PubChem by National Center for Advancing Translational Sciences (NCATS).
